Compounds with a hit are over-represented: about 7.5% of the library has one in this group of screens.
B2AR arrestin: qHTS assay of beta-arrestin-biased ligands of beta2-adrenergic receptor. actives 0.02% (n = 330,000). Beta-2 adrenergic receptor (Homo sapiens), P07550. Potency, µM (highest dose often 46.1 µM), inactives show at the top dose activation, usual class: activators. beta-arrestin recruitment to beta2AR, cell-based reporter. AID 492947, 2010;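 also: potency is read from the fitted curve at half-maximal effect; 0% = DMSO controls and full agonism = EC100 isoproterenol or metaproterenol; nearly all actives have a fitted effect of over 65% in size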
Gal4-VP16 FLuc: VP16 counterscreen qHTS for inhibitors of ROR gamma transcriptional activity. actives 3.5% (n = 310,000). Drosophila S2 Gal4-VP16 UAS-luciferase, luminescence, 20 h. AID 2546, 2010. Potency, µM (top dose mostly 53.6 µM), inactives show at the highest dose activity, negative = inhibition, hits mostly inhibitors;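 also: Gal4-VP16 expression switched on by copper sulfate through the metallothionein promoter; potency is read from the fitted curve at half-maximal effect; nearly all actives have a fitted effect of over 50% in size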
TSHR antagonist: Antagonists of the Thyroid Stimulating Hormone Receptor: HTS campaign | Thyrotropin receptor (Homo sapiens), P16473 | TSHR-expressing cells, TSH-stimulated cAMP HTRF, 2 h; stronger effect = lower value | activity change, negative = inhibition, % at 11.5 µM | actives 0.2% (n = 330,000) | AID 504810, 2011;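 active = activity change below a set negative limit, meaning inhibition stronger than a set level, cut at about -70% in these data; inconclusive = activity change between two set negative limits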
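Antagonism was scored as loss of TSH-driven cAMP in TSHR cells, stimulated with 4nM TSH (EC80) for 2 hours at 37 deg C and detected by homogeneous HTRF competition immunoassay.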
RORg inh: qHTS for inhibitors of ROR gamma transcriptional activity; actives 5.4% (n = 310,000); Nuclear receptor ROR-gamma (Mus musculus), P51450; Drosophila S2 Gal4-RORgamma UAS-luciferase reporter, 20 h; Potency, µM (doses to about 53.6 µM), inactives show top-dose activity change, negative = inhibition, hits mostly inhibitors; also: potency is read from the fitted curve at half-maximal effect; nearly all actives have a fitted effect of over 60% in size
Target sequence (P51450 whole entry, looked up, the tested form may be a part): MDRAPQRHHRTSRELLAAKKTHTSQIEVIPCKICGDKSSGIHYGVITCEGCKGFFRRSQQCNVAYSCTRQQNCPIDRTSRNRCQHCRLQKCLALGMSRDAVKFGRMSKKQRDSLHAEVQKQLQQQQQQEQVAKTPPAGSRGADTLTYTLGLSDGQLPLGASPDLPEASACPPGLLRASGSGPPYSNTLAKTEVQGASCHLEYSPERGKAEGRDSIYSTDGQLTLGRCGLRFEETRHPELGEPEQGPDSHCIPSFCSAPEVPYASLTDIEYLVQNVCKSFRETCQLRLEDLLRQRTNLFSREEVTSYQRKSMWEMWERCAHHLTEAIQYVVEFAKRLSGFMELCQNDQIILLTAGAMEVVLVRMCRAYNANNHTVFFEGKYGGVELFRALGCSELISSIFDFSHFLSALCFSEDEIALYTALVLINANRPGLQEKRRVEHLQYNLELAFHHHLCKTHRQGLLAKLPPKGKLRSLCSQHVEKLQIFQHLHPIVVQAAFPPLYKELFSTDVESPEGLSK
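Stable Schneider cell line, Gal4 DNA-binding domain fused to ROR gamma, UAS-luciferase. Cmpd 1 hr RT → CuSO4 700 uM final → 20 hr RT → luciferase reagent 10 min → luminescence.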
ELG1 DNA repair: qHTS screen for small molecules that inhibit ELG1-dependent DNA repair in human embryonic kidney (HEK293T) cells expressing luciferase-tagged ELG1; Potency, µM (doses to about 46.1 µM), for the others: top-dose activity change, negative = inhibition, most hits filed as inhibitors; actives 2.3% (n = 330,000); HEK293T ELG1-luciferase reporter, luminescence, 16 h; DNA damage induced by 5-fluorouridine; also: potency is read from the fitted curve at half-maximal effect; nearly all actives have a fitted effect of over 55% in size
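HEK293T cells expressing luciferase-tagged ELG1 (2,000/well) received 5-Fluorouridine plus compound or DMSO for 16 hr at 37 °C. Luciferase was read by ONE-Glo luminescence after 30 min at room temperature.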
Numbers without * were called inactive; ? = inconclusive; . = not tested or not shown; [ ] = remark or other dose. Unless noted, calls follow the shape of the dose curve; as a rule, active = well fitted curve in the direction sought with a large enough effect; inconclusive = small, poorly fitted or top-dose-only effect, or another doubt; inactive = no such curve, though single readings can be large; an effect the other way counts as inactive or inconclusive. Unless noted, % is scaled to controls: 0 for no effect and ±100 for the full control effect.

SMILES	B2AR arrestin	Gal4-VP16 FLuc	TSHR antagonist	RORg inh	ELG1 DNA repair
Cc1cc(C)c(C(=O)/C=C/c2ccco2)c(=O)[nH]1	0%	5%	8	-1%	0%
Cc1cc(C(=O)COC(=O)c2ccc[nH]c2=O)c(C)n1C1CC1	-1%	-21%	-4	-19%	?
CC(NC(=O)c1sc2cc([N+](=O)[O-])ccc2c1Cl)C(C)(C)C (centres undefined)	-1%	13µM*	-9	?	-3%
O=C(/C=C/NNC(=O)c1ccc(Br)cc1)c1ccccc1	-1%	-1%	-4	?	?
COc1ccc(/C=N/NC(=S)Nc2cc(C(F)(F)F)ccc2Cl)cc1	-1%	4µM*	-2	0.35µM*	27%
CNC(=S)NNC(=O)c1cccc(C(F)(F)F)c1	-1%	-6%[0.365 µM]	-7	11µM*	-2%
O=C(NC(=S)N1CCc2ccccc21)C1CCC1	0%	?	-2	2.8µM*	15%
CCNC(=S)Nc1ccc(N2CCCCC2)cc1	0%	-68%	2	13µM*	0%
COCCNC(=S)NCc1ccc2[nH]c3c(c2c1)CCCC3	0%	-74%	-9	20µM*	-14%
N#CSCC(=O)c1cccc2ccccc12	-1%	?	-7	11µM*	-17%
CCc1sc(C(=O)N2CCN(c3ccc(F)cc3)CC2)cc1C	0%	0%	-13	7%	-7%
CCCC[C@H]1COCCS(=O)(=O)N1Cc1cccc([N+](=O)[O-])c1	-1%	-1%	-3	-6%	25%
COc1ccccc1CCNC(=O)C(=O)NCC1OCCN1S(=O)(=O)c1ccc(OC)c(OC)c1 (centres undefined)	0%	-1%	2	-3%	21µM*
CC(=O)c1cccc(NC(=O)Nc2ccc3c(c2)CCC3)c1	0%	7.9µM*	-10	7.1µM*	?
CC(=O)c1c(-c2ccccc2)[nH]c2ccccc12	0%	2%	2	?	-25%
CCOc1cccc2cc(-c3nc4ccc(C(=O)O)cc4[nH]3)c(=O)oc12	0%	.	0	.	.
COc1cccc(Nc2ncc3nc(CCc4ccccc4)c(=O)n(C[C@H]4CCCO4)c3n2)c1	.	8%	.	34%	.
COc1cccc(NC(=S)N2CCN(C/C=C/c3ccccc3)CC2)c1	0%	?	10	10µM*	?
COc1ccc(C(=O)Cn2c(Cl)nc3c2c(=O)n(C)c(=O)n3C)cc1	0%	-10%	-5	16%	16µM*
Cc1cccc(N(Cc2ccccc2)C(=O)CCl)c1	0%	-25%	0	10µM*	-10%
Cc1ccccc1/C=N/n1c(COc2ccccc2)n[nH]c1=S	0%	?	-9	4.5µM*	-19%
CC(=O)c1cccc(S(=O)(=O)Nc2cccnc2)c1	-1%	10%	6	0%	1%
O=C(NC(=S)NCc1ccccc1)c1ccc2c(c1)OCO2	1%	11µM*	-4	7.9µM*	?
O=C(OCC#CCSc1nnc(-c2cccc3ccccc23)o1)c1ccc2ccccc2c1	0%	.	-3	.	3%
COc1ccc(C/C(C)=N/NC(=S)Nc2ccc(C(C)C)cc2)cc1	-1%	?	31	4.5µM*	-4%
SMILES	B2AR arrestin	Gal4-VP16 FLuc	TSHR antagonist	RORg inh	ELG1 DNA repair
Cc1ccc(S(=O)(=O)NCc2ccccn2)c(C)c1C	0%	-7%	20	?	?
CC(C)(C)c1ccc(OCCC(=O)NC2=NCCS2)cc1	-1%	8.9µM*	6	3.5µM*	11%
O=C(c1cnccn1)N1CCC2(CC1)CN(Cc1nccs1)C2	.	-10%	.	-7%	.
O=C(NCCN1CCOCC1)c1ccncc1	0%	2%	-7	-13%	8%
CNC(=O)C(=O)NCCN1CCN(C(=O)c2ccc([N+](=O)[O-])cc2)CC1	-1%	0%	18	-4%	11%
N/C(=N\NC(=O)c1sccc1OCc1ccc(Cl)cc1Cl)c1ccccn1	0%	5.6µM*	14	2.2µM*	?
CCOc1ccc(NC(=S)Nc2ccc3nsnc3c2)cc1	0%	?	18	-91%	-1%
COc1ccc(/C=N/NC(=O)c2cc(-c3cccnc3)nc3ccccc23)c(OC)c1	0%	1%	-14	?	4%
Cc1ccc(-c2nnc(NCc3nc4ccccc4[nH]3)c3ccccc23)cc1S(=O)(=O)N1CCCCC1	0%	1%	4	-6%	8.2µM*
CC(C)C(=O)NC(=S)Nc1ccccc1N1CCN(C(=O)c2ccccc2)CC1	0%	-8%	-7	-21%	-1%
Cc1cnc(CNc2cc(-c3ccccc3C)ncn2)cn1	.	25%	.	-18%	.
COc1ccccc1/C(C)=N/NC(=S)NCc1ccccc1	?	7.1µM*	-5	3.2µM*	-13%
CCN(C(=O)COc1ccc(N(C)S(=O)(=O)c2ccc(NC(C)=O)cc2)cc1)C1CCCCC1	-1%	.	1	.	21µM*
Cn1c(SCC(=O)c2ccccc2)nnc1-c1ccc(O)cc1	12%	11µM*	-7	0%	?
CCCCC(=O)OCc1nc2ccccc2s1	-1%	5%	24	?	?
COC(=O)C12CC3(CCC4C5C(C(OCc6ccccc6)C41)C52)OCCO3 (centres undefined)	.	0%[10 µM]	.	16%[10 µM]	.
CCN(CC)S(=O)(=O)c1ccc2[nH]c(=O)c3ccccc3c2c1	0%	1%	-3	18%	-8%
CCN1C(=O)[C@H]2[C@H]3CN=C(SCC4CC4)N3[C@@](CC)(C(=O)OC)[C@H]2C1=O	-1%	.	12	.	21%
CCOC(=O)C1=NN(c2cccc(Cl)c2)C2=NC(C)=C(C(=O)OC)C(c3cccs3)N12 (centres undefined)	0%	-6%	-11	26%	21µM*
Oc1cccc(/C=N/Nc2cc(N3CCCC3)nc(N3CCCC3)n2)c1	0%	-15%	8	21%	26µM*
CCc1nc2ccc(C(=O)NCCc3ccc(OC)c(OC)c3)cc2nc1CC	0%	2%	-5	3%	-13%
CCCCCCC#Cc1cncc(C(=O)NNC(=O)Nc2cc(Cl)cc(Cl)c2)c1	0%	2%	-3	10%	-28%

Compound activity: PubChem, National Center for Advancing Translational Sciences (NCATS)
